From PubChem BioAssay AID1159580 (chemical genetic matrix, 2015)
Among all 5,500 compounds or so, about 2,000 (36%) were called active. Not shown: some 18% with an inconclusive outcome. Rule as the data show it: active = normalized growth mostly below about 0.91 (no sharp cut-off); inconclusive = no clear call, values can overlap the other calls; inactive = mostly above about 0.92. This is one part of the list.

Test: chemical genetic growth profiling, strain panel (AID 1159580);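 also: tested at 20 µM; growth read once vehicle control cultures reached saturation at 30 °C; 1 = growth at the plate median or of vehicle wells; lower values mean less growth of the strain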
Settings: S. cerevisiae deletion strains, growth OD
[1] = locus YAL013W, strain DEP1, active compounds read low
[2] = locus YBR229C, strain ROT2, active compounds read low
[3] = locus YDL101C, strain DUN1, active compounds read low
[4] = locus YDR150W, strain NUM1, active compounds read low
[5] = locus YEL061C, strain CIN8, active compounds read low
[6] = locus YGR078C, strain PAC10, active compounds read low
[7] = locus YHR030C, strain SLT2, active compounds read low
[8] = locus YHR087W, strain rtc3, active compounds read low
[9] = locus YJL187C, strain SWE1, active compounds read low
[10] = locus YJR043C, strain POL32, active compounds read low
[11] = locus YJR075W, strain HOC1, active compounds read low
[12] = locus YLR039C, strain RIC1, active compounds read low
[13] = locus YLR058C, strain SHM2 (second series), active compounds read low
[14] = locus YLR085C, strain ARP6, active compounds read low
[15] = locus YLR262C, strain YPT6, active compounds read low
[16] = locus YML094W, strain GIM5, active compounds read low
[17] = locus YMR219W, strain ESC1, active compounds read low
[18] = locus YMR263W, strain SAP30, active compounds read low
[19] = locus YNL153C, strain GIM3, active compounds read low
[20] = locus YNL298W, strain CLA4 (second series), active compounds read low
[21] = locus YNL322C, strain KRE1, active compounds read low
[22] = locus YNR030W, strain Alg12, active compounds read low
[23] = locus YPL055C, strain LGE1, active compounds read low
[24] = locus YPL241C, strain CIN2, active compounds read low
[25] = locus YPR135W, strain CTF4, active compounds read low
[26] = locus YAR019C, strain CDC15, active compounds read low
[27] = locus YBL105C, strain PKC1, active compounds read low
[28] = locus YBR135W, strain CKS1, active compounds read low
[29] = locus YBR136W, strain MEC1, active compounds read low
[30] = locus YBR160W, strain CDC28, active compounds read low
[31] = locus YDL017W, strain CDC7, active compounds read low
[32] = locus YDL028C, strain MPS1, active compounds read low
[33] = locus YDL108W, strain KIN28, active compounds read low
[34] = locus YDL132W, strain cdc53, active compounds read low
[35] = locus YDL214C, strain PRR2, active compounds read low
[36] = locus YDR052C, strain DBF4, active compounds read low
[37] = locus YDR054C, strain cdc34, active compounds read low
[38] = locus YDR226W, strain ADK1, active compounds read low
[39] = locus YDR477W, strain SNF1, active compounds read low
[40] = locus YER123W, strain YCK3, active compounds read low
[41] = locus YER133W, strain GLC7, active compounds read low
[42] = locus YFL009W, strain cdc4, active compounds read low
[43] = locus YFL029C, strain CAK1, active compounds read low
[44] = locus YFR003C, strain YPI1, active compounds read low
[45] = locus YFR019W, strain FAB1, active compounds read low
[46] = locus YFR028C, strain CDC14, active compounds read low
[47] = locus YGR040W, strain KSS1, active compounds read low
[48] = locus YGR052W, strain FMP48, active compounds read low
[49] = locus YGR092W, strain DBF2, active compounds read low
[50] = locus YHR079C, strain IRE1, active compounds read low
[51] = locus YHR082C, strain KSP1, active compounds read low
[52] = locus YHR205W, strain SCH9, active compounds read low
[53] = locus YIL147C, strain SLN1, active compounds read low
[54] = locus YJL095W, strain BCK1, active compounds read low
[55] = locus YJL128C, strain PBS2, active compounds read low
[56] = locus YJL157C, strain FAR1, active compounds read low
[57] = locus YJR016C, strain ILV3, active compounds read low
[58] = locus YJR066W, strain TOR1 (second series), active compounds read low
[59] = locus YJR066W, strain TOR1, active compounds read low
[60] = locus YKL048C, strain ELM1, active compounds read low
[61] = locus YKL067W, strain YNK1, active compounds read low
[62] = locus YKL101W, strain HSL1, active compounds read low
[63] = locus YKL193C, strain SDS22, active compounds read low
[64] = locus YKL203C, strain TOR2, active compounds read low
[65] = locus YLR113W, strain HOG1, active compounds read low
[66] = locus YLR133W, strain CKI1, active compounds read low
[67] = locus YLR403W, strain SFP1, active compounds read low
[68] = locus YML070W, strain DAK1, active compounds read low
[69] = locus YMR001C, strain CDC5, active compounds read low
[70] = locus YMR205C, strain PFK2 (second series), active compounds read low
[71] = locus YMR277W, strain FCP1, active compounds read low
[72] = locus YNL006W, strain LST8, active compounds read low
[73] = locus YNL020C, strain ARK1, active compounds read low
[74] = locus YNL161W, strain CBK1, active compounds read low
[75] = locus YNL183C, strain NPR1, active compounds read low
[76] = locus YNL207W, strain RIO2, active compounds read low
[77] = locus YNL222W, strain SSU72, active compounds read low
[78] = locus YNL307C, strain MCK1 (second series), active compounds read low
[79] = locus YOL078W, strain AVO1, active compounds read low
[80] = locus YOL136C, strain PFK27, active compounds read low
[81] = locus YOR061W, strain CKA2, active compounds read low
[82] = locus YOR119C, strain RIO1, active compounds read low
[83] = locus YOR231W, strain MKK1, active compounds read low
[84] = locus YOR329C, strain SCD5, active compounds read low
[85] = locus YPL031C, strain PHO85, active compounds read low
[86] = locus YPL153C, strain RAD53, active compounds read low
[87] = locus YPL204W, strain HRR25, active compounds read low
[88] = locus YPL209C, strain IPL1, active compounds read low
[89] = locus YPL256C, strain CLN2, active compounds read low
[90] = locus YPR025C, strain CCL1, active compounds read low
[91] = locus YPR106W, strain ISR1, active compounds read low
[92] = locus YPR111W, strain DBF20, active compounds read low
[93] = strain NNK1, active compounds read low
[94] = strain TSCII, active compounds read low

Measured: normalized growth

N#C/C(=C\c1ccc(Oc2ccccc2)nc1)S(=O)(=O)c1ccccc1
inactive: [1] 0.996 | [2] 1 | locus YCL061C, strain MRC1, active compounds read low 0.976 | [3] 1 | [4] 0.984 | [5] 1.01 | [6] 1 | [7] 0.978 | [8] 1 | [9] 0.993 | [10] 0.981 | [11] 0.99 | locus YKL190W, strain CNB1, active compounds read low 1 | [12] 0.95 | [13] 1.01 | [14] 0.998 | [15] 1.02 | [16] 1.02 | [17] 1 | [18] 0.956 | locus YMR307W, strain GAS1, active compounds read low 0.884 | [19] 0.993 | [20] 0.939 | [21] 1 | [22] 0.997 | locus YOL006C, strain TOP1, active compounds read low 0.922 | [23] 0.988 | [24] 0.996 | [25] 0.955

CC1(C)OC(=O)C(=Cc2cccn2-c2ccc(C(F)(F)F)cc2)C(=O)O1
inactive: [26] 1.01 | [27] 1.03 | [28] 1.04 | [29] 1.03 | [30] 1.02 | [31] 1.04 | [32] 1.01 | [3] 1 | [33] 1.02 | [34] 1.03 | [35] 0.913 | [36] 1.01 | [37] 1.02 | [38] 1.03 | [39] 0.908 | [40] 0.896 | [41] 0.963 | [42] 1.02 | [43] 0.998 | [44] 1.03 | [45] 0.941 | [46] 0.999 | [47] 0.921 | [48] 0.954 | [49] 0.921 | [50] 0.86 | [51] 0.901 | [52] 0.775 | [53] 1.02 | [54] 0.844 | [55] 0.931 | [56] 0.946 | [57] 1.01 | [58] 0.958 | [59] 0.844 | [60] 0.88 | [61] 0.912 | [62] 0.885 | [63] 1.02 | [64] 1.01 | [66] 0.916 | [67] 0.898 | [68] 0.912 | [69] 1 | [70] 0.93 | [71] 1 | [72] 1 | [73] 0.914 | [74] 1.03 | [75] 0.917 | [76] 1.03 | [77] 1.02 | [78] 0.859 | [79] 1.01 | [80] 0.884 | [81] 0.818 | [82] 0.944 | [83] 0.83 | [84] 1.03 | [85] 0.917 | [86] 0.901 | [87] 0.905 | [88] 1.03 | [90] 1.03 | [91] 0.99 | [92] 0.964 | [93] 0.988 | [94] 0.991
active: [7] 0.686 | [65] 0.711 | [89] 0.777

CC1(C)OC(=O)C(=Cc2cccn2-c2ccc(OC(F)(F)F)cc2)C(=O)O1
inactive: [26] 0.966 | [27] 0.995 | [28] 0.996 | [29] 0.987 | [30] 0.985 | [31] 0.999 | [32] 0.972 | [3] 0.979 | [33] 0.989 | [34] 0.99 | [35] 0.899 | [36] 0.989 | [37] 0.972 | [38] 0.963 | [39] 0.898 | [40] 0.884 | [41] 0.944 | [42] 0.96 | [43] 0.967 | [44] 0.993 | [45] 0.942 | [46] 0.964 | [47] 0.91 | [48] 0.921 | [49] 0.881 | [50] 0.875 | [51] 0.861 | [52] 0.801 | [53] 0.976 | [54] 0.832 | [55] 0.918 | [56] 0.948 | [57] 0.979 | [58] 0.987 | [59] 0.829 | [60] 0.931 | [61] 0.915 | [62] 0.89 | [63] 0.973 | [64] 0.989 | [66] 0.923 | [67] 0.92 | [68] 0.909 | [69] 0.97 | [70] 0.93 | [71] 0.954 | [72] 0.975 | [73] 0.922 | [74] 0.982 | [75] 0.894 | [76] 0.986 | [77] 0.98 | [78] 0.887 | [79] 0.973 | [80] 0.908 | [81] 0.916 | [82] 0.936 | [83] 0.827 | [84] 0.986 | [85] 0.914 | [86] 0.916 | [87] 0.923 | [88] 0.991 | [90] 1 | [91] 0.967 | [92] 0.939 | [93] 0.976 | [94] 0.968
active: [7] 0.673 | [65] 0.768 | [89] 0.782

N#C/C(=C\c1cccn1-c1ccc(OC(F)(F)F)cc1)S(=O)(=O)c1ccccc1
active: [14] 1.23 [resistant] | [25] 1.38 [resistant]
inactive: [1] 1.05 | [2] 1 | [3] 0.982 | [4] 1.03 | [5] 1.02 | [6] 1.02 | [7] 1.04 | [8] 1.02 | [9] 1.01 | [10] 0.986 | [11] 0.988 | [12] 1 | [13] 0.995 | [15] 0.976 | [16] 1.07 | [17] 1.01 | [18] 1 | [19] 1.03 | [20] 1.03 | [21] 1 | [22] 1.05 | [23] 1.14 | [24] 1.09
